For part of these data: Measured potencies and affinities stand elsewhere. Active and inactive are the calls of the source.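 How the source made its calls, unless noted: active means fitted half-maximal concentration within 10 nM to 100 µM, steepness 0.5 to 2, significant signal drop, low assay interference; inactive means the rest.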
These molecules were tested against GTPase HRas (Homo sapiens) (UniProt P01112) (assay: Ras wt fluorescent GTP loading blockade – biochemical, wildtype, multiplex bead flow cytometry, dose response (AID 1335)). Details: bead-based flow cytometry, Bodipy-GTP binding to GST-Ras; at 100 µM (top of the series) unless noted.
Sequence of GTPase HRas (Homo sapiens) (P01112 whole entry, looked up): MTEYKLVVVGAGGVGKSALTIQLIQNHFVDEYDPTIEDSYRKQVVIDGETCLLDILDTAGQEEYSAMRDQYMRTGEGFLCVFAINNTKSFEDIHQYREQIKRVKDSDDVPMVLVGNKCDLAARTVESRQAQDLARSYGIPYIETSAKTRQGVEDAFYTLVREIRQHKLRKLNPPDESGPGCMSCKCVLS

| SMILES | GTP binding, percent of control [%] |
| --- | --- |
| COc1cccc(Nc2c(F)c(F)c(F)c(F)c2C(=O)O)c1 | 60.7 |
| COc1ccc(S(=O)(=O)Cc2ccc(C(=O)N3CCN(c4cc(Cl)ccc4C)CC3)o2)cc1 | 57.4 |
| CCCCn1c(SCC(=O)c2ccccc2)nc2c1c(=O)[nH]c(=O)n2C | 61.3 |
| CC1Cc2ccccc2N1S(=O)(=O)c1cccc(C(=O)NCCCO)c1 (stereo not drawn) | 85.5 |
| COc1cc(/C=N/NC(=S)Nc2cccnc2)cc(OC)c1O | 72 |
| COc1cc2[nH]c(=S)nc(NCCC(C)C)c2cc1OC | 55.6 |
| O=C(CCc1nnc(-c2ccc3c(c2)OCO3)o1)N1CCC(c2ccc(F)cc2)C1 (stereo not drawn) | 88.1 |
| COc1ccc(/C=N/NC(=S)Nc2cc(S(=O)(=O)N3CCOCC3)ccc2N2CCOCC2)cc1O | 80.8 |
| COc1ccc(-c2c3c(nc4sc5c(=O)[nH]c(C)nc5c24)CCC3)cc1 | 49.1 |
| CC(C)CCNC(=O)CN(CCCN1CCOCC1)C(=O)Cn1nnc(-c2ccc(F)cc2)n1 | 180 |
| N#Cc1c(C(F)(F)F)cc(-c2ccc(Cl)cc2)[nH]c1=O | 66 |
| CCn1c2ccccc2c2nnc(SCC(=O)NCCOC)nc21 | 59.6 |
| C/C(=N\NC(=O)c1c[nH]c2ccccc12)c1ccc(C)o1 | 68.2 |
| Cc1ccc(-c2noc(CN3C(C)CCCC3C)n2)cc1 (stereo not drawn) | 62.9 |
| COc1cc2c(cc1OC)-c1cc(NC3CCCCCCC3)nc(=O)n1CC2 | 68.6 |
| O=C(N/N=C/c1c(O)n(Cc2ccccc2)c(=O)c2ccccc12)c1cccnc1 | 75.7 |
| COC(=O)c1cccc(NC(=O)c2nn(C)c(=O)c3ccccc23)c1 | 155 |
| N#C/C(=C/c1ccc(-c2cc(C(=O)O)cc(C(=O)O)c2)o1)c1nc2ccccc2s1 | 66.4 |
| COc1ccc(/C=C2\SC(=S)NC2=O)cc1OS(=O)(=O)c1ccc(NC(C)=O)cc1 | 80.1 |
| CCc1nnc(NC(=O)CCC(=O)N2CCN(c3ccccn3)CC2)s1 | 163 |

| SMILES | GTP binding, percent of control [%] |
| --- | --- |
| Cc1cc(C(F)F)n2nc(C(=O)Nc3ccc(S(=O)(=O)N4CCCCCC4)cc3)nc2n1 | 82.1 |
| NC(=O)COC(=O)c1cccc2c1-c1ccccc1C2=O | 75 |
| Cc1nnc(OC(C)C)c2nn(-c3ccccc3F)c(C)c12 | 69.3 |
| Oc1ccc(/C=N/NC(=S)N/N=C/c2ccc(O)cc2)cc1 | 88.4 |
| C=CC#CC[N+]1(CC#Cc2ccccc2)CCOCC1 | 95.4 |
| CCN1/C(=C/c2ccc3cc(C)ccc3[n+]2C)Sc2ccc3sccc3c21 | 74.4 |
| O=[N+]([O-])c1ccc2c(c1)c(-c1ccccc1)nc1nncn12 | 72.1 |
| O=S(=O)(N/N=C\c1cccnc1)c1ccccc1 | 67.9 |
| COc1ccc(CCn2c(C(C)C)nc3c(c(=O)c4ccccc4n3C)c2=O)cc1 | 82.6 |
| CC(C)Cc1csc(NC(=O)c2ccccc2Cl)c1C(=O)O | 74.3 |
| COc1ccccc1OCc1cccc(C(=O)O)c1 | 92.8 |
| COc1ccc(OC)c(Nc2nc(-c3sc(N)nc3C)cs2)c1 | 72.6 |
| COc1ccc(C(=O)c2c(O)cc(-c3ccc(OC)cc3)oc2=O)cc1 | 70.9 |
| O=C(O)c1nnn(Cc2ccc(Br)cc2)c1C(=O)O | 80.4 |
| Cc1ccc(OCCn2cc(C(=O)O)c3ccccc32)cc1C | 85.4 |
| COc1cc(/C=N/Nc2ncnc3sc4c(c23)CCC4)ccc1O | 48.1 |
| CC(=O)c1c(C)[nH]c(C(=O)N2CCc3ccccc3C2)c1C | 192 |
| COc1ccc(S(=O)(=O)N2CCOCC2)cc1NC(=O)COc1cccnc1[N+](=O)[O-] | 78.7 |
| COc1ccc(/C=N/n2c(N)c(S(=O)(=O)c3cccs3)c3nc4ccccc4nc32)cc1OC | 49.3 |

What follows are molecules tested on Ras-related protein Rab-7a (dog), GTP binding (assay: blockers of fluorescent GTP binding to Rab7 – biochemical, wildtype, multiplex bead flow cytometry, dose response (AID 1336; call rule not given here)). Details: bead-based flow cytometry; series mostly up to 100 µM.

| SMILES | outcome |
| --- | --- |
| COc1cccc(Nc2c(F)c(F)c(F)c(F)c2C(=O)O)c1 | inactive |
| COc1ccc(S(=O)(=O)Cc2ccc(C(=O)N3CCN(c4cc(Cl)ccc4C)CC3)o2)cc1 | inactive |
| CCCCn1c(SCC(=O)c2ccccc2)nc2c1c(=O)[nH]c(=O)n2C | inactive |
| CC1Cc2ccccc2N1S(=O)(=O)c1cccc(C(=O)NCCCO)c1 (stereo not drawn) | inactive |
| COc1cc(/C=N/NC(=S)Nc2cccnc2)cc(OC)c1O | inactive |
| COc1cc2[nH]c(=S)nc(NCCC(C)C)c2cc1OC | inactive |
| O=C(CCc1nnc(-c2ccc3c(c2)OCO3)o1)N1CCC(c2ccc(F)cc2)C1 (stereo not drawn) | inactive |
| COc1ccc(/C=N/NC(=S)Nc2cc(S(=O)(=O)N3CCOCC3)ccc2N2CCOCC2)cc1O | inactive |
| COc1ccc(-c2c3c(nc4sc5c(=O)[nH]c(C)nc5c24)CCC3)cc1 | inactive |
| CC(C)CCNC(=O)CN(CCCN1CCOCC1)C(=O)Cn1nnc(-c2ccc(F)cc2)n1 | inactive |
| N#Cc1c(C(F)(F)F)cc(-c2ccc(Cl)cc2)[nH]c1=O | inactive |
| CCn1c2ccccc2c2nnc(SCC(=O)NCCOC)nc21 | inactive |
| C/C(=N\NC(=O)c1c[nH]c2ccccc12)c1ccc(C)o1 | inactive |
| Cc1ccc(-c2noc(CN3C(C)CCCC3C)n2)cc1 (stereo not drawn) | inactive |
| COc1cc2c(cc1OC)-c1cc(NC3CCCCCCC3)nc(=O)n1CC2 | inactive |
| O=C(N/N=C/c1c(O)n(Cc2ccccc2)c(=O)c2ccccc12)c1cccnc1 | inactive |
| COC(=O)c1cccc(NC(=O)c2nn(C)c(=O)c3ccccc23)c1 | inactive |
| N#C/C(=C/c1ccc(-c2cc(C(=O)O)cc(C(=O)O)c2)o1)c1nc2ccccc2s1 | inactive |
| COc1ccc(/C=C2\SC(=S)NC2=O)cc1OS(=O)(=O)c1ccc(NC(C)=O)cc1 | inactive |
| CCc1nnc(NC(=O)CCC(=O)N2CCN(c3ccccn3)CC2)s1 | inactive |

| SMILES | outcome |
| --- | --- |
| Cc1cc(C(F)F)n2nc(C(=O)Nc3ccc(S(=O)(=O)N4CCCCCC4)cc3)nc2n1 | inactive |
| NC(=O)COC(=O)c1cccc2c1-c1ccccc1C2=O | inactive |
| Cc1nnc(OC(C)C)c2nn(-c3ccccc3F)c(C)c12 | inactive |
| Oc1ccc(/C=N/NC(=S)N/N=C/c2ccc(O)cc2)cc1 | inactive |
| C=CC#CC[N+]1(CC#Cc2ccccc2)CCOCC1 | inactive |
| CCN1/C(=C/c2ccc3cc(C)ccc3[n+]2C)Sc2ccc3sccc3c21 | inactive |
| O=[N+]([O-])c1ccc2c(c1)c(-c1ccccc1)nc1nncn12 | inactive |
| O=S(=O)(N/N=C\c1cccnc1)c1ccccc1 | inactive |
| COc1ccc(CCn2c(C(C)C)nc3c(c(=O)c4ccccc4n3C)c2=O)cc1 | inactive |
| CC(C)Cc1csc(NC(=O)c2ccccc2Cl)c1C(=O)O | inactive |
| COc1ccccc1OCc1cccc(C(=O)O)c1 | inactive |
| COc1ccc(OC)c(Nc2nc(-c3sc(N)nc3C)cs2)c1 | inactive |
| COc1ccc(C(=O)c2c(O)cc(-c3ccc(OC)cc3)oc2=O)cc1 | inactive |
| O=C(O)c1nnn(Cc2ccc(Br)cc2)c1C(=O)O | inactive |
| Cc1ccc(OCCn2cc(C(=O)O)c3ccccc32)cc1C | inactive |
| COc1cc(/C=N/Nc2ncnc3sc4c(c23)CCC4)ccc1O | inactive |
| CC(=O)c1c(C)[nH]c(C(=O)N2CCc3ccccc3C2)c1C | inactive |
| COc1ccc(S(=O)(=O)N2CCOCC2)cc1NC(=O)COc1cccnc1[N+](=O)[O-] | inactive |
| COc1ccc(/C=N/n2c(N)c(S(=O)(=O)c3cccs3)c3nc4ccccc4nc32)cc1OC | inactive |
